Assay results as given in PubChem BioAssay AID588342 (National Center for Advancing Translational Sciences (NCATS), 2011).
The whole screen tested about 360,000 compounds, of which about 25,000 (6.9%) were called active. Where a call stands in place of a potency, no number is given. Not shown: some 9% with an inconclusive outcome. The call rests on the fitted dose curve; in most records, active means well fitted inhibition curve with a large enough effect; inconclusive means small, poorly fitted or top-dose-only effect; inactive means flat fitted curve, though single readings scatter. This excerpt belongs to a sample that is enriched for actives.

Each compound was assayed against Luciferin 4-monooxygenase (Photinus pyralis) (UniProt P08659) (assay: qHTS profiling assay for firefly luciferase inhibitor/activator using purifed enzyme and Km concentrations of substrates (counterscreen for miR-21 project)). Settings: purified FLuc, luminescence inhibition; series mostly up to 57.5 µM.
Chain of Luciferin 4-monooxygenase (Photinus pyralis) (P08659 whole entry, looked up): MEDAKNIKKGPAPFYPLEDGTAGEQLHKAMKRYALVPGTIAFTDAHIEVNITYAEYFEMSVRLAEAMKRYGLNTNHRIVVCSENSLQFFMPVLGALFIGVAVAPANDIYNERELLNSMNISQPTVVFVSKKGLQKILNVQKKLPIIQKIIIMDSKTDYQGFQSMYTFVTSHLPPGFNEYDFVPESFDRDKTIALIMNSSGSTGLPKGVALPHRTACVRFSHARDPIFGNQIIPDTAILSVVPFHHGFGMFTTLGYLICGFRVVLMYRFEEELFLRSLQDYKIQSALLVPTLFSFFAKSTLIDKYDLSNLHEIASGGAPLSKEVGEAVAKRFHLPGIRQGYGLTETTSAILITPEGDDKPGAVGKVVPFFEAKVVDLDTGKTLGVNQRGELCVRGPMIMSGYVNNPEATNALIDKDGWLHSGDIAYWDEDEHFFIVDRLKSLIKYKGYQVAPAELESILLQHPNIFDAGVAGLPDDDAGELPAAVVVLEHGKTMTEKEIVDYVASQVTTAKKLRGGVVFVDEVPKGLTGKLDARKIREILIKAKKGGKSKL
Summary of the method: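 Biochemical qHTS of compounds, final roughly 60 µM downward over six points, against 10 nM purified firefly luciferase using Km concentrations of substrates (10 uM D-luciferin, 10 uM ATP) in Tris acetate pH 7.5 buffer; luminescence output.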
Further: nearly all actives have a fitted effect of over 55% in size.
Potency means the concentration at half of the fitted maximal effect.

Compound	Potency
COC(=O)c1cc(NC(=O)C2C3C=CC(C3)C2C(=O)O)cc(C(=O)OC)c1 (stereo not given)	inactive
Cc1cc(=O)[nH]c(SCC(=O)Nc2ccc(Br)cc2)n1	inactive
Cc1cccc(-n2c(Cc3cc(=O)[nH]c(=O)[nH]3)nnc2SC(C)C)c1	inactive
COc1cc(/C=N\NC(=O)C2C(=O)NCC2c2ccccc2)cc(OC)c1O (stereo not given)	inactive
Cc1cccc(Oc2c([N+](=O)[O-])c(=O)n(C)c3ccccc23)c1	inactive
CCc1cccc(NC(=O)CCC(=O)O)c1	inactive
CCC(=O)N1CCCc2ccccc21	inactive
CC(C)Sc1oc(-c2cccs2)nc1S(=O)(=O)c1ccc(Cl)cc1	inactive
COC(=O)c1ccc(NCC(=O)c2ccccc2)cc1	1.51 µM (active)
N#Cc1nc(/C=C/c2ccc(F)cc2)oc1NC1CCCCC1	inactive
Cc1ccc(OCc2cc(C(=O)N(C)CCc3ccccc3)no2)cc1C	23.9 µM (active)
CC(=O)c1cccc(NC(=S)N2CCCC2)c1	inactive
Cc1cc(C(=O)O)ccc1[N+](=O)[O-]	inactive
CCn1c2ccccc2c2nnc(N3CCN(c4cc(C)ccc4C)CC3)nc21	inactive
N#CCC(=O)N/N=C/c1cn(Cc2ccc3ccccc3c2)c2ccccc12	inactive
CCOc1cccc2cc(-c3cn4c(n3)sc3cc(C)ccc34)c(=O)oc12	0.426 µM (active)
Cc1ccc(NC(=O)CCC(=O)N2CCC(c3ccccc3)=N2)cc1S(=O)(=O)N1CCCCC1	inactive
CCOc1ccc(NC(=O)c2cn(C3CCCCC3)c(=O)c3c2c2ccccc2n3C)cc1	inactive
CCc1ccc(CN(C)C(=O)CCc2nnc(-c3ccc(-c4ccccc4)cc3)o2)nc1	13.5 µM (active)
Cc1ccc2cccc(NC(=O)c3ccc(OC(C)C)cc3)c2n1	inactive
CCc1nn(CC(=O)NCC(C)c2ccccc2)c(=O)c2cc3occc3n12 (stereo not given)	inactive
CC(=O)NC12CC3CC(C1)CC(C(=O)N1CCN(C(=O)c4ccco4)CC1)(C3)C2	inactive

Compound	Potency
COc1ccc(NC(=O)c2cccc3c2C(=O)N(CC2CCCO2)C3)cc1OC (stereo not given)	26.9 µM (active)
Cc1cccc(NC(=O)CSc2nnc(CNC(=O)c3cccc(C)c3)n2-c2ccccc2)c1	inactive
Cc1ccnc(NC(=O)c2ccoc2C)c1	16.9 µM (active)
FC(F)(F)Oc1ccc(-c2cn3cccnc3n2)cc1	6.01 µM (active)
CCC(C(=O)OC)n1cnc2c(oc3ccccc32)c1=O (stereo not given)	inactive
CC(=O)N(C)c1ccc(NC(=O)Nc2cccc3ccccc23)cc1	8.49 µM (active)
OC(CNCCc1ccc(Cl)cc1Cl)COc1ccccc1 (stereo not given)	inactive
O=C(COc1ccc(Cl)cc1)Nc1ccc2oc(=O)ccc2c1	inactive
COC(=O)CCc1sc(Nc2ccc(Br)cc2)nc1-c1ccc(OC)cc1	inactive
Cc1ccc2nc(-c3ccc(NC(=O)c4cccnc4)cc3)oc2c1	5.36 µM (active)
COc1ccccc1OCCCn1c(-c2ccc(Cl)cc2)nc2ccccc2c1=O	inactive
Cc1ccc(C(=O)OCC(=O)NCc2ccc3c(c2)OCO3)s1	inactive
Cc1ccc(-c2noc(CSc3nnc(-c4cccs4)n3C)n2)cc1	inactive
CCCCn1nc(C(=O)OCC(=O)Nc2sccc2C(N)=O)c2ccccc2c1=O	inactive
COc1ccc(CNC(=O)c2cc3c(s2)-c2ccccc2OC3)cc1	inactive
CCOc1ccc(NC(=O)C(=O)NCCc2csc3nc(-c4ccccc4F)nn23)cc1	inactive
CCOC(=O)c1cc2c(nc1NC(=S)Nc1ccccc1)CC(C)(CC)OC2 (stereo not given)	inactive
O=C(NC(=O)c1ccccc1)Nc1ccccc1O	1.9 µM (active)
COc1ccc2nc(NC(=O)c3ccc(Br)s3)sc2c1	3.01 µM (active)
CCN(CC(=O)Nc1ccccc1C(F)(F)F)C(=O)C1CCN(C(=O)Nc2ccccc2)CC1	inactive
CC(C)C(=O)Nc1ccc(C(=O)NNC(=O)c2cccs2)cc1	inactive
CN(C)S(=O)(=O)c1cccc(NC(=S)N/N=C/C(=O)c2ccccc2)c1	inactive

Compound	Potency
O=C(Nc1cccnc1)c1noc2c1CCCCC2	7.57 µM (active)
COc1cccc(OCCn2c(-c3ccc(Br)cc3)nc3ccccc3c2=O)c1	inactive
COc1ccc(C(=O)NCC(c2ccc(N(C)C)cc2)N2CCc3ccccc32)c(OC)c1 (stereo not given)	inactive
CCOc1ccc(C(C(=O)NCCOC)N(CCOC)C(=O)CCC(=O)Nc2ccccn2)cc1 (stereo not given)	inactive
COc1ccc(OC)c(/C=C/C(=O)OCC(=O)Nc2ccc3c(c2)OCCO3)c1	inactive
CCOC(=O)c1ccccc1NC(=O)CCc1c(C)nc2c(c1C)c(=O)n(C)c(=O)n2C	inactive
Cc1cccc(NC(=O)CSc2nc(-c3ccco3)cc(C(F)(F)F)n2)c1C	inactive
Cc1cnc(NC(=O)CSc2nnc(-c3ccccc3)n2Cc2ccccc2)s1	inactive
CCN(C(=O)COc1cccnc1[N+](=O)[O-])C1CCS(=O)(=O)C1 (stereo not given)	inactive
CCOc1ccc(N(Cc2ccccc2)C(=O)c2nc(S(C)(=O)=O)ncc2Cl)cc1	inactive
O=C(N/N=C/c1ccc([N+](=O)[O-])cc1)c1c[nH]c2ccccc12	inactive
N#Cc1c(NC(=O)C2CC(Cl)=CCC2C(=O)O)sc2c1CCCCC2 (stereo not given)	inactive
COc1ccccc1/C=C1\SC(=O)N(CCC(=O)N(C)C2CCS(=O)(=O)C2)C1=O (stereo not given)	16.9 µM (active)
Cc1cc(C)nc(N/N=C/c2ccncc2)n1	inactive
Fc1cccc(Cc2noc(CN3CCN(c4cnccn4)CC3)n2)c1	inactive
Cc1ccccc1C(=O)Nc1nnc(S(=O)(=O)N(C)c2ccc(Cl)cc2)s1	inactive
O=C1C2C3C=CC(C3)C2C(=O)N1c1ccc(S(=O)(=O)Nc2nccs2)cc1 (stereo not given)	inactive
C/C(=N\NS(=O)(=O)c1ccc(Br)cc1)c1cccs1	inactive
O=C(Nc1ccn(Cc2ccccc2)n1)c1n[nH]c([N+](=O)[O-])c1Cl	0.849 µM (active)
O=c1cc(COc2cccc(C(F)(F)F)c2)nc2sc3c(n12)CCCC3	inactive
O=C(CCN1C(=O)/C(=C/c2cccs2)SC1=S)NNC(=O)c1cccc(O)c1	inactive
Cc1cccc(NS(=O)(=O)c2ccc([N+](=O)[O-])cc2)n1	inactive

Compound	Potency
Cc1cc(C)nc(NS(=O)(=O)c2ccc(N/C=C\C(=O)c3cccs3)cc2)n1	inactive
COc1ccc(C(=O)Nc2ccccc2C(=O)N/N=C/c2ccc(O)c(OC)c2)cc1	0.012 µM (active)
S=c1[nH]nc(/C=C/c2ccccc2)o1	26.9 µM (active)
CCCc1nc2c(c(=O)c3ccccc3n2C)c(=O)n1-c1cc(C)cc(C)c1	15.1 µM (active)
CCOC(=O)C1CCN(C(=O)c2cccc(S(=O)(=O)N(CC)c3ccccc3)c2)CC1	inactive
CCOC(=O)c1c(NC(=O)CNC2CCCc3ccccc32)sc(C(N)=O)c1C (stereo not given)	inactive
CN(CC(=O)Nc1ccc(Cl)c(C(F)(F)F)c1)C(=O)CCC(=O)c1ccccc1	inactive
CCOC(=O)c1ccc(NC(=O)c2c(NCc3cccc(OC)c3)sc3c2CCC3)cc1	inactive
CCN1CCN(C(=O)CSc2ccc(C)cc2)CC1	inactive
COc1cc(C)c(Cl)cc1S(=O)(=O)n1ccnc1	inactive
Cc1cc(NC(=O)c2ccc(-c3ccc(Cl)cc3)o2)cc(-c2nc3ncccc3o2)c1O	inactive
CCCCc1ccc(NC(=S)N2CCCC(CO)C2)cc1 (stereo not given)	2.69 µM (active)
Cc1ccc(S(=O)(=O)NNC(=S)NC(C)(C)C)cc1	inactive
Cc1cccc(NC(=O)C2CCN(S(=O)(=O)c3c(C)noc3/C=C/c3ccco3)CC2)c1	inactive
Cc1cccc(-n2ncc(C(=O)N3CCc4ccccc4C3)c2C2CCN(C(=O)OC(C)(C)C)CC2)c1	inactive
O=[N+]([O-])c1cc(Br)c(O)c(/C=N/Nc2nc3ccccc3s2)c1	19 µM (active)
Cc1nn(-c2ccc(F)cc2)c(-n2cccc2)c1C(=O)N1CCN(c2ccccc2)CC1	inactive
COc1ccc(OC)c(NC(=O)Cn2c(=O)n(Cc3ccccc3)c(=O)c3ccccc32)c1	inactive
Cc1cnc(NC(=O)Cn2cnc3c2c(=O)n(C)c(=O)n3C)s1	inactive
COC(=O)C1=C(C)NC(=O)/C1=C/c1ccc(CNS(=O)(=O)c2ccc(C)cc2)o1	inactive
COc1ccc(-n2ccnc(NCCc3ccc(Cl)cc3)c2=O)cc1OC	inactive
Cc1cc(C(=O)COC(=O)CNC(=O)c2ccc(F)cc2)c(C)n1Cc1ccco1	6.75 µM (active)

Compound	Potency
COc1cccc(NC(=O)CN2C(=O)c3ccccc3Sc3ncccc32)c1	inactive
Cc1ccccc1CN(c1ccc(C(=O)NCC2CCCO2)cc1)S(C)(=O)=O (stereo not given)	inactive
Cc1ccc2c(=O)c(C(=O)c3cccc(Cl)c3)cn(CC(=O)NCc3ccccc3)c2n1	inactive
N#C/C(=C\c1cccc(F)c1)c1nc(-c2cc3c(ccc4ccccc43)oc2=O)cs1	inactive
O=C(NCc1ccc(Cl)c(Cl)c1)c1cccnc1	inactive
CCC(Oc1ccccc1C)C(=O)Nc1ccc(S(=O)(=O)Nc2cc(C)on2)cc1 (stereo not given)	inactive
CCOC(=O)c1ccc(N2C(=O)c3[nH]nc(-c4ccccc4)c3C2c2ccc(C(C)C)cc2)cc1 (stereo not given)	inactive
O=C(CSc1nnc(CNC(=O)c2ccccc2)n1-c1ccc(F)cc1)Nc1ccccc1F	inactive
CCOC(=O)c1c(CC(C)C)csc1/N=C/C1=C(O)CCCC1=O	inactive
O=C1CSC2(C(=O)N(Cc3ccccc3)c3ccccc32)N1c1cccc(F)c1 (stereo not given)	inactive
Cc1c(C(=O)OCC(=O)N2CCCC2=O)oc2ccccc12	16.9 µM (active)
COc1ccc(N2CCN(C(=O)/C(C#N)=C/c3ccccc3)CC2)cc1	inactive
O=C(Nc1ccc(NC(=O)c2cccs2)cc1)c1ccc2ccccc2c1	inactive
COc1cccc(NC(=O)CN(C)C(=O)/C=C/c2cn(-c3ccccc3)nc2-c2cccs2)c1	inactive
O=C(Nc1ccccc1Cl)N1CCC(CN2CCCC2)CC1	inactive
Cc1nc2ccc(NC(=O)C(F)(F)F)cc2o1	inactive
COc1ccc(Br)cc1/C=N/NC(=O)c1cccc(S(=O)(=O)N2CCOCC2)c1	inactive
C/C(N)=C(/C#N)C(=O)COC(=O)c1cc(-c2ccc(C)cc2)nc2ccccc12	9.53 µM (active)
Brc1cccc(-c2nnn3c2nc(NC2CCCCC2)c2ccccc23)c1	inactive
Cc1nn(C)cc1/C=C1\CCC/C(=C\c2cn(C)nc2C)C1=O	26.9 µM (active)
Cc1nnc(NC(=O)c2ccc3nccnc3c2)s1	15.1 µM (active)
O=C(CN1C(=O)NC2(CCCCCC2)C1=O)NCc1cccs1	inactive
